Experimental data from the supplement of paper PMC11172423.
Unmarked numbers belong to inactive results.

Assays:
[1] = test system: Falciformispora senegalensis CBS197.79; test: growth relative to untreated control; higher = less inhibition, active = 20 or less
Procedure, shortened: (§1)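 For each test, a hyphal fragment suspension of M. mycetomatis MM55 or F. senegalensis CBS197.79 was prepared in colourless RPMI 1640 with L-glutamine and MOPS at 68–72% transmission at 660 nm. Exposure to compound at 100 or 25 µM ran for 7 days at 37 °C in 96-well plates, followed by viability reading with MTS (2 h, 490 nm) or resazurin (600 nm). Growth corresponds to metabolic activity relative to the untreated growth control after correction of both with a blank of medium and dye.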

[2] = test system: Madurella mycetomatis MM55; test: as above
Procedure, shortened: as §1

| Compound | growth ([1]; 25 µM) | growth ([1]; 100 µM) | growth ([2]; 25 µM) | growth ([2]; 100 µM) |
| --- | --- | --- | --- | --- |
| C[C@H](CS)C(=O)N1CCC[C@H]1C(=O)O | 109% | 91.7% | 77.5% | 95.8% |
| NC(=O)c1ncn([C@@H]2O[C@H](CO)[C@@H](O)[C@H]2O)n1 | 110% | 102% | 87.9% | 87.6% |
| O=C(NC1CCN(CCOc2ccc(Cl)cc2)CC1)c1c[nH]c2ccncc2c1=O | 73.5% | 84.8% | 90.2% | 102% |
| FC(F)(F)c1cc(Cl)cc(Nc2nc3cnc(NCC4CC4)nc3n2C2CCNCC2)c1 | 95% | 17.6% (active) | 53.7% | 4.76% (active) |
| CC(C)Nc1cc2c(cn1)nc(Nc1cc(Cl)cc(C#N)c1)n2C1CCNCC1 | 97.8% | 106% | 106% | 79.1% |
| FC(F)(F)c1cc(Nc2nc3cnc(NCC4CC4)nc3n2C2CCNCC2)cc(C(F)(F)F)c1 | 81.9% | 20.9% | 34.1% | 5.31% (active) |
| CC(=O)N1CCN(c2ccc(OC[C@H]3CO[C@](Cn4ccnc4)(c4ccc(Cl)cc4Cl)O3)cc2)CC1 | 31.6% | 12.3% (active) | 3.29% (active) | 3.16% (active) |
| c1ccc(-c2ccnc(C3CCN(CC45CNCC4C5)CC3)n2)cc1 (centres undefined) | 82.4% | 91.2% | 71.4% | 134% |
| c1cc(-c2n[nH]c3ccc(-c4n[nH]c(C5CCCN5)n4)cc23)ccc1CNC1CC1 (centres undefined) | 88.8% | 84.8% | 70.2% | 31.7% |
| COc1ccc(-n2nc(C(N)=O)c3c2C(=O)N(c2ccc(N4CCCCC4=O)cc2)CC3)cc1 | 104% | 91.6% | 111% | 84.1% |
| O=C(Nc1ccc(Cl)c(C(F)(F)F)c1)Nc1ccc(Cl)c(C(F)(F)F)c1 | 99.4% | 88.1% | 43.5% | 49.6% |
| CCCCCOc1ccc(-c2ccc(-c3ccc(C(=O)N[C@H]4C[C@@H](O)[C@@H](O)NC(=O)[C@@H]5[C@@H](O)[C@@H](C)CN5C(=O)[C@H]([C@@H](C)O)NC(=O)[C@H]([C@H](O)[C@@H](O)c5ccc(O)cc5)NC(=O)[C@@H]5C[C@@H](O)CN5C(=O)[C@H]([C@@H](C)O)NC4=O)cc3)cc2)cc1 | 84.5% | 67.5% | 92.9% | 54.2% |
| CN(C)CCNC(=O)c1csc(Nc2ccc(Cl)c(Cl)c2)n1 | 92.7% | 83.6% | 47.4% | 62.3% |
| Clc1ccc2ncc(-c3cccc(NC4CCNC4)n3)n2c1 (centres undefined) | 92% | 83.1% | 78.8% | 56.6% |
| Cc1nc(NCc2ccc(F)cc2)nc(NCC(C)(C)C)c1C | 15.9% (active) | 17.8% (active) | 6.77% (active) | 5.94% (active) |
| CCN(CC)Cc1ccccc1CNc1ccnc2ccsc12 | 103% | 28.1% | 75.4% | 5.38% (active) |
| Nc1nc2ccccc2n1CC(O)c1ccc(Cl)cc1Cl (centres undefined) | 82.1% | 30.8% | 95.4% | 6.46% (active) |
| O=C(NC1CCNCC1)c1ccc(Nc2nccc(-c3ccc(Cl)cc3)n2)cc1 | 98% | 10% (active) | 37.4% | 6.07% (active) |
| CN(C)C1CC(NC(=O)c2ccc(Nc3nccc(-c4ccc(Cl)c(C(F)(F)F)c4)n3)cc2)C1 (centres undefined) | 96.6% | 102% | 7.71% (active) | 6.2% (active) |
| OC1(CN2CCC(Oc3cccc(C(F)(F)F)c3)CC2)CCNC1 (centres undefined) | 98.5% | 19.1% (active) | 5.37% (active) | 12.9% (active) |
| CCNCc1cc(Nc2ccnc3cc(Cl)ccc23)ccc1O | 48.5% | 16.4% (active) | 37% | 2.65% (active) |
| O=C(CCCN1CCC(O)(c2ccc(Cl)cc2)CC1)c1ccc(F)cc1 | 103% | 14.2% (active) | 76.2% | 4.14% (active) |
| O=C(c1ccc(Nc2nccc(-c3ccc(Cl)cc3)n2)cc1)N1CC[C@@H](CO)C1 | 91.1% | 89.6% | 113% | 117% |

| Compound | growth ([1]; 25 µM) | growth ([1]; 100 µM) | growth ([2]; 25 µM) | growth ([2]; 100 µM) |
| --- | --- | --- | --- | --- |
| CC(C)OC(=O)[C@H](C)N[P@](=O)(OC[C@H]1O[C@@H](n2ccc(=O)[nH]c2=O)[C@](C)(F)[C@@H]1O)Oc1ccccc1 | 112% | 108% | 94.5% | 85.7% |
| COc1ccc(-c2nn3c(-c4ccco4)nnc3s2)cc1OC | 104% | 96% | 97% | 55.2% |
| CCO[C@@H]1[C@@H](OC)[C@H](C)O[C@@H](O[C@@H]2C[C@H]3CC[C@@H]4[C@@H](C=C5C(=O)[C@H](C)[C@@H](O[C@H]6CC[C@H](N(C)C)[C@@H](C)O6)CCC[C@H](CC)OC(=O)C[C@H]54)[C@@H]3C2)[C@@H]1OC | 96.5% | 85.7% | 107% | 128% |
| CC1(O)CN(C(=O)c2cccc(NC(=O)c3ccc(Nc4ccccn4)cc3)c2)C1 | 106% | 107% | 55.8% | 141% |
| NC1CCc2nc(-c3cccnc3)nc(Nc3ccc(C(F)(F)F)cc3)c2C1 (centres undefined) | 102% | 13.8% (active) | 71.4% | 5.34% (active) |
| Cc1cccc(C=NNc2cc(N3CCOCC3)nc(OCCc3ccccn3)n2)c1 | 82.1% | 101% | 45.9% | 10.4% (active) |
| CCOCCCNc1nc2cc(OC)c(OC)cc2c2nc(-c3ccccc3)nn12 | 93.1% | 89.3% | 95.5% | 120% |
| Cc1c(-c2ccc(-c3ccccc3F)cc2)nc2ccc(F)cc2c1C(=O)O | 103% | 98.6% | 115% | 83.3% |
| Cc1cc2c(cc1Cl)N(C(=O)Nc1cc(F)cc(-c3cncnc3)c1)CC2 | 87% | 101% | 106% | 49.7% |
| COc1ccc2c(c1)c(CC(=O)O)c(C)n2C(=O)c1ccc(Cl)cc1 | 111% | 104% | 79.7% | 80.8% |
| CS(=O)(=O)NC1CCN(C(=O)c2ccc(Nc3nccc(-c4cc(Cl)cc(C(F)(F)F)c4)n3)cc2)C1 (centres undefined) | 93.2% | 82.5% | 122% | 95.4% |
| Cc1ccc(-c2c3c(nc4sc(C(=O)Nc5ccc(F)cc5)c(N)c24)CCC3)cc1 | 81.3% | 89.6% | 110% | 122% |
| CC(C)CC(NC(=O)N1CCOCC1)C(=O)NC(/C=C/S(=O)(=O)c1ccccc1)CCc1ccccc1 (centres undefined) | 90.8% | 93.9% | 86.4% | 96.5% |
| O=C1CN(C(=O)CCC2CCCC2)C(c2ccc(F)cc2)c2cc(Cl)ccc2N1 (centres undefined) | 71.2% | 74.3% | 69.6% | 94.9% |
| COCC[C@H](NC(=O)c1cc2ccc(C(F)(F)F)cc2[nH]1)c1ccccc1 | 95.1% | 92.9% | 30.3% | 52.2% |
| O=C(NC1(CO)CCOCC1)c1cc2ccc(C(F)(F)F)cc2[nH]1 | 89.7% | 82.1% | 83.9% | 72.9% |
| Cn1nc(-c2cccc(CNC3CCc4ccc(O)cc43)c2)c2cnc(NC3CCCC3)nc21 (centres undefined) | 18% (active) | 21.3% | 5.13% (active) | 10.2% (active) |
| CCCN1CCC=C(c2cc(-c3ccc(C)cc3)no2)C1 | 103% | 16.5% (active) | 92.6% | 4.88% (active) |
| CCOc1cc([C@@H](CS(C)(=O)=O)N2C(=O)c3cccc(NC(C)=O)c3C2=O)ccc1OC | 99.4% | 99.6% | 98.3% | 90.4% |
| CNC(=O)c1cc(-c2n[nH]c3ccc(-c4nc(C5CCCN5)n[nH]4)cc23)ccc1F (centres undefined) | 105% | 106% | 98.4% | 71.5% |
| CO[C@H]1C[C@H](O[C@H]2[C@H](C)O[C@@H](O[C@@H]3/C(C)=C/C[C@@H]4C[C@@H](C[C@]5(C=C[C@H](C)[C@@H](C6CCCCC6)O5)O4)OC(=O)[C@@H]4C=C(C)[C@@H](O)[C@H]5OC/C(=C\C=C\[C@@H]3C)[C@]54O)C[C@@H]2OC)O[C@@H](C)[C@@H]1O | 93.1% | 88.5% | 101% | 125% |
| O=C(O)c1ccc2c(c1)nc(Nc1cccc(Cl)c1)c1ccncc12 | 97.2% | 97.3% | 125% | 78.1% |
| CC(C)(C)NCc1ccc(Nc2ccnc3cc(Cl)ccc23)cc1O | 95.8% | 17.1% (active) | 79.1% | 3.73% (active) |
